A short description of assay [1]: UKN5_HCS_SBAD2_cell_viability: Viability Assessment in the University of Konstanz (UKN) Leist Lab Neurite Outgrowth Assay in human iPSC-derived immature Dorsal Root Ganglia Neurons (UKN5) (AID 2284056). How it is done:
UKN5_HCS_SBAD2 is a cell-based, multiplexed-readout assay screening for neurite outgrowth and cell viability that uses SBAD2 (peripheral neurons differentiated from iPSC), a human peripheral nervous system cell line, with measurements taken at […] after chemical dosing in a microplate: 96-well plate. UKN5, also referred to as PeriTox, is an assay that uses human iPSC line SBAD2 as a model of peripheral neurons. Following 24 hr chemical exposures in multi-well plates, neurite area is evaluated as a marker of neurite outgrowth using high-content imaging of cells stained with calcein-AM. Cell viability is assessed using stain Hoechst H-33342.UKN5_HCS_SBAD2_cell_viability is an assay component measured from the UKN5_HCS_SBAD2 assay. It is designed to make measurements of enzyme activity, a form of viability reporter, as detected with Fluorescence intensity signals by HCS Fluorescent Imaging.The assay endpoint UKN5_HCS_SBAD2_cell_viability was analyzed with bidirectional fitting relative to DMSO as the negative control and baseline of activity. Using a type of viability reporter, gain or loss-of-signal activity can be used to understand viability effects. To generalize the intended target to other relatable targets, this assay endpoint is annotated to the cell cycle intended target family, where the subfamily is viability. […]

Assay [2] is described as follows: CCTE_Shafer_MEA_acute_AB: CCTE's Alamar Blue Assay for Cytotoxicity in the Neural Acute Assay, Shafer Lab (AID 2284069; active means hit-call score of the fitted dose curve at least 0.9, where 1 is the maximum;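 further: active compounds lower the viability signal compared with DMSO wells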). In a few lines: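 Read-out: resazurin fluorescence (ex 544, em 590 nm) after CTB reagent at 1:6 dilution in fresh media. Cells: primary rat cortical neuron networks, DIV 13 or 15, chemically exposed on MEA plates; DMSO as negative control/baseline.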

Assay [3] is described as follows: UKN5_HCS_SBAD2_neurite_outgrowth: University of Konstanz (UKN) Leist Lab Neurite Outgrowth Assay in human iPSC-derived immature Dorsal Root Ganglia Neurons (UKN5) (AID 2284070). To be noted: actives raise or lower the signal. How it is done: UKN5_HCS_SBAD2 is a cell-based, multiplexed-readout assay screening for neurite outgrowth and cell viability that uses SBAD2 (peripheral neurons differentiated from iPSC), a human peripheral nervous system cell line, with measurements taken at […] after chemical dosing in a microplate: 96-well plate. UKN5, also referred to as PeriTox, is an assay that uses human iPSC line SBAD2 as a model of peripheral neurons. Following 24 hr chemical exposures in multi-well plates, neurite area is evaluated as a marker of neurite outgrowth using high-content imaging of cells stained with calcein-AM. Cell viability is assessed using stain Hoechst H-33342.UKN5_HCS_SBAD2_neurite_outgrowth is an assay component measured from the UKN5_HCS_SBAD2 assay. It is designed to make measurements of neurite outgrowth, a form of morphology reporter, as detected with Fluorescence intensity signals by HCS Fluorescent Imaging.The assay endpoint UKN5_HCS_SBAD2_neurite_outgrowth was analyzed with bidirectional fitting relative to DMSO as the negative control and baseline of activity. Using a type of morphology reporter, gain or loss-of-signal activity can be used to understand developmental effects. To generalize the intended target to other relatable targets, this assay endpoint is annotated to the neurodevelopment intended target family, where the subfamily is neurite outgrowth. […]

A short description of assay [4]: UKN2_HCS_IMR90_neural_migration: University of Konstanz (UKN) Leist Lab Neural Crest Cell Migration Assay in human induced IMR90 Pluripotent Stem Cells (UKN2) (AID 2284204). As to conditions: actives raise or lower the signal. The method, boiled down:
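Stopper-exclusion migration (cMINC), human iPSC-derived neural crest cells; N2-S + EGF/FGF; compound added 24 h post-stopper removal, 24 h exposure. Readout: calcein-AM/Hoechst 30 min, HCS fluorescence imaging; bidirectional fitting, DMSO baseline.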

Records with an inconclusive call do not appear. Active and inactive are the calls of the source. How the source made its calls, unless noted: active means hit-call score of the fitted dose curve at least 0.9, where 1 is the maximum; inactive means score below 0.9.

Regarding `Oc1c(Cl)cc(Cl)c(Cl)c1Cc1c(O)c(Cl)cc(Cl)c1Cl`, the results for the AC50 in assay [1], in assay [3] and in assay [4] were 73.5 µM (active), 78 µM (active) and 0.885 µM (active), respectively. In addition, the result in assay [2] was inactive.
Regarding `COCCOCCOCCO`, the outcome in assay [4] was inactive.

These data come from PubChem BioAssay (EPA / NIEHS).
